Unmarked numbers belong to inactive results.
Compound: C#CCNC(=O)CCSSCCC(=O)NCCc1ccc(C=O)c(C=O)c1
Assay: lysine labeling ratio R10:1 (500 µM / 50 µM probe), SILAC-ABPP in living cells; higher = lower intrinsic lysine reactivity toward the probe, active = 2 or less
Conditions: HeLa; probe concentrations 500 vs 50 µM
Summary of the method: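 Each lysine carries an R value: the filtered median of MS1 peptide ratios of high probe to low probe, with the median then taken over forward and reverse replicates. These came from living SILAC light and heavy HeLa cells in PBS at room temperature labelled with an alkyne-tagged, disulfide-linked lysine probe at 500 µM or 50 µM, in forward and reverse swaps. The lysates were mixed, clicked to biotin-azide, trypsin-digested, captured on neutravidin, released by DTT, alkylated and run by LC-MS/MS on a TIMS-TOF Pro. The highest value allowed is 20.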

Sequence of UniProt P32004 (P32004 whole entry): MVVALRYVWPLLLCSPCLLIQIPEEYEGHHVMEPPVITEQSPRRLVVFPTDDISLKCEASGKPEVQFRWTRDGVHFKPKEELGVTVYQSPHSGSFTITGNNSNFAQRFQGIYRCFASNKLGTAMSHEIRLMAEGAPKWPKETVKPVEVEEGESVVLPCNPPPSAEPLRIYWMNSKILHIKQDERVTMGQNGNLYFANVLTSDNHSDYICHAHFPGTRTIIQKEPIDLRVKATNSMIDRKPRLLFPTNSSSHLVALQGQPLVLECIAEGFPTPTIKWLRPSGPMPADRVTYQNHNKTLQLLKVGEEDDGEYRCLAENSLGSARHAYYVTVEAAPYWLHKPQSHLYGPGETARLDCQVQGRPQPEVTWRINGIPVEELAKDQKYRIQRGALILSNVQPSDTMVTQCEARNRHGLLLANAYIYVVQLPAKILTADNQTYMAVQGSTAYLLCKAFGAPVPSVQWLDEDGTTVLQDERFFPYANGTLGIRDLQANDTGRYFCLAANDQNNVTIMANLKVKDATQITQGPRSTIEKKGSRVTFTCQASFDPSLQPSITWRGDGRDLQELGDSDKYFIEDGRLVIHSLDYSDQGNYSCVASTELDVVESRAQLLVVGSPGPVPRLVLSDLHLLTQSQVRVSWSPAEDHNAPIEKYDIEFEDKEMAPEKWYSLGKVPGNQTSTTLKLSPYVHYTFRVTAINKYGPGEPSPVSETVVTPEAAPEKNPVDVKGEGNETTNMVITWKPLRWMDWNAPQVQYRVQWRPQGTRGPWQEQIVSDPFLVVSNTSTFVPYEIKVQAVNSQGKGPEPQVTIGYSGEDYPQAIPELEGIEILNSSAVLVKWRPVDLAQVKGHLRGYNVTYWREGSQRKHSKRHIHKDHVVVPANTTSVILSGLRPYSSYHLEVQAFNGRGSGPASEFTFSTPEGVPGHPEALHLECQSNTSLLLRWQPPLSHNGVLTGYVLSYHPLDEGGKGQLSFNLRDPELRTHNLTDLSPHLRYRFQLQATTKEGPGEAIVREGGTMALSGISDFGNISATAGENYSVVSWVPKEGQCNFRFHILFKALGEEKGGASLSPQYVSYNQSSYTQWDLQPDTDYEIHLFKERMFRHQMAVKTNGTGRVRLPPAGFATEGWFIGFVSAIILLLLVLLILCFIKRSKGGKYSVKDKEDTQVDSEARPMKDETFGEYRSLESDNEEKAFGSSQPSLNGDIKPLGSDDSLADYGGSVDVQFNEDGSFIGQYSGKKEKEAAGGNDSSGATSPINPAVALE
Sequence of UniProt P05783 (P05783 whole entry): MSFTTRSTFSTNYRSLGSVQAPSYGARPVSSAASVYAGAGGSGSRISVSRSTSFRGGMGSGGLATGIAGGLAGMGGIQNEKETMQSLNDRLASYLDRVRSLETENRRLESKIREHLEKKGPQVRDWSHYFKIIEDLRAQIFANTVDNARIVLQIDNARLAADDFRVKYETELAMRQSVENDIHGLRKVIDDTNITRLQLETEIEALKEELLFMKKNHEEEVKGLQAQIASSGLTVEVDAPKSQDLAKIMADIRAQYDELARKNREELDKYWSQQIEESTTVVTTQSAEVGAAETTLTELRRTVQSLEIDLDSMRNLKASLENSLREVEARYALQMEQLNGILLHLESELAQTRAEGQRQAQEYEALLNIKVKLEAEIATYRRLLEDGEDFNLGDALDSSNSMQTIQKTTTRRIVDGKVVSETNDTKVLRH
Sequence of UniProt Q14980 (Q14980 whole entry): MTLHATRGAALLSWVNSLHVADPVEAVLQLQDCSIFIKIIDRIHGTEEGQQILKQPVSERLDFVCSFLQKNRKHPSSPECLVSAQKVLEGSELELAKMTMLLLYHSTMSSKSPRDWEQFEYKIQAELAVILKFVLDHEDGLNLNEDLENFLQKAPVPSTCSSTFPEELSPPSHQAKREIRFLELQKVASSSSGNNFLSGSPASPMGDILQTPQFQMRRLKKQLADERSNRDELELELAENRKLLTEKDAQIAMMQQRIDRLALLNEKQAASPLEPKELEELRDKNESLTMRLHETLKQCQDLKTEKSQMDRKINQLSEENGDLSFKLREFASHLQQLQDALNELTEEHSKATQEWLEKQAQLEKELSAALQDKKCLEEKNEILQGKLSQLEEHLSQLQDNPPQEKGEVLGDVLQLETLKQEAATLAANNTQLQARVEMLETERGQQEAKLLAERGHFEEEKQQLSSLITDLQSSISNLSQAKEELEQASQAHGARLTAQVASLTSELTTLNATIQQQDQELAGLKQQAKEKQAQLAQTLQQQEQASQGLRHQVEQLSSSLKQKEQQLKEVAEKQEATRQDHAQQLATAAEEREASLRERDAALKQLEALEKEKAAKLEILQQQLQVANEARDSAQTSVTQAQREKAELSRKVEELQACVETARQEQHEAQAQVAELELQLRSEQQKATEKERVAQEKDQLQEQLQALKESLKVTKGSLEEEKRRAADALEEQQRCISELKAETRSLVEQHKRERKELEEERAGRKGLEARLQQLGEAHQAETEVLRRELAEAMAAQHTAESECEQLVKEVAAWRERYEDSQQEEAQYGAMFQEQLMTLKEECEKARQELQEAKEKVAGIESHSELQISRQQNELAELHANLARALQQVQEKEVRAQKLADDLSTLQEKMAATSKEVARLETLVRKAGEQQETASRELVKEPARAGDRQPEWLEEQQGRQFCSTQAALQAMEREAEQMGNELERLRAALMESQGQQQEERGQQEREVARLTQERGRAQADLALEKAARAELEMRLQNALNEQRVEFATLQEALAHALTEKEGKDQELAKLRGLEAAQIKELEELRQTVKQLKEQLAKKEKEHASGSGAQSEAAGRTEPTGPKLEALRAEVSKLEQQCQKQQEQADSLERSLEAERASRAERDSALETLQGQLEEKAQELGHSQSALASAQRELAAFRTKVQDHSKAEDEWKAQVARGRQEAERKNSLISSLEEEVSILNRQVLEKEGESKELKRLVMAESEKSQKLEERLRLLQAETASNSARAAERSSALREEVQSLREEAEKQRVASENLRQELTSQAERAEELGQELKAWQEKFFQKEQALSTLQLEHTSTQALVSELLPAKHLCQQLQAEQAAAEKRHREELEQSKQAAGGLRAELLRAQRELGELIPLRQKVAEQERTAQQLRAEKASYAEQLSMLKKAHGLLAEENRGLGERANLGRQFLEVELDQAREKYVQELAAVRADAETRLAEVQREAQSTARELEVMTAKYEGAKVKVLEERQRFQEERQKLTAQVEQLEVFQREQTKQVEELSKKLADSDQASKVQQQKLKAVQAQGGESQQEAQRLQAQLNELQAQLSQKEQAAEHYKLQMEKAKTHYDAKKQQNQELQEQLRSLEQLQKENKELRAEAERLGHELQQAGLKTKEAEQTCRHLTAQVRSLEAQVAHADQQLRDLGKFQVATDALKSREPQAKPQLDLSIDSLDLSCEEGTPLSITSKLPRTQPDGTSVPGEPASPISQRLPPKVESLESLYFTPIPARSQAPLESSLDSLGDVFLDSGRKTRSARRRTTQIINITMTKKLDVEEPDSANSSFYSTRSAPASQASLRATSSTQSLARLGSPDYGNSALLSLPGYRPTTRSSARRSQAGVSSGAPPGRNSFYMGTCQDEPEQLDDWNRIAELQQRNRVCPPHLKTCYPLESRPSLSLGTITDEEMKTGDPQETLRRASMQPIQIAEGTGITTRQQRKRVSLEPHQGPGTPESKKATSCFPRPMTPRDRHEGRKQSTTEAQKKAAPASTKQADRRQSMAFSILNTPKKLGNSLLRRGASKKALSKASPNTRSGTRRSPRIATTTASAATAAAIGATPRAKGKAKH
Sequence of UniProt Q96TA1 (Q96TA1 whole entry): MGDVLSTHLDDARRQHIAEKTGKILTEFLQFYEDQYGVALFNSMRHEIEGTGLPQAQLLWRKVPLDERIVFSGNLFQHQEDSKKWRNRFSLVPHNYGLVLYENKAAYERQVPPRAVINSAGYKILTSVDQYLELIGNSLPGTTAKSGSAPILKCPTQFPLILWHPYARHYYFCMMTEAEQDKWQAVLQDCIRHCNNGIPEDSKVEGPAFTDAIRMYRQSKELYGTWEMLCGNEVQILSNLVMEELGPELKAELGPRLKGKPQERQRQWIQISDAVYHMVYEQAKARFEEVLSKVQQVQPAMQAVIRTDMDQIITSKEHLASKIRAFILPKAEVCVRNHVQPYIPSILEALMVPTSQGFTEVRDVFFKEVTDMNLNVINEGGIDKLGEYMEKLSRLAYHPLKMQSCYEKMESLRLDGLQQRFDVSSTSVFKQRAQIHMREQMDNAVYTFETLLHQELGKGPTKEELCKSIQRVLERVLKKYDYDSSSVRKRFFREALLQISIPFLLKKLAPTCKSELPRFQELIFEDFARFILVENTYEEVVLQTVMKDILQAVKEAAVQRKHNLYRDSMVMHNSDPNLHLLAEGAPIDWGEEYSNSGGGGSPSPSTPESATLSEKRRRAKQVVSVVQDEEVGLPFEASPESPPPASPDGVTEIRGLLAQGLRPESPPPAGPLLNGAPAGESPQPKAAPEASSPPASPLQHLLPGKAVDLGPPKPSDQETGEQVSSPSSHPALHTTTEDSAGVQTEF
Sequence of UniProt Q9H0U3 (Q9H0U3 whole entry): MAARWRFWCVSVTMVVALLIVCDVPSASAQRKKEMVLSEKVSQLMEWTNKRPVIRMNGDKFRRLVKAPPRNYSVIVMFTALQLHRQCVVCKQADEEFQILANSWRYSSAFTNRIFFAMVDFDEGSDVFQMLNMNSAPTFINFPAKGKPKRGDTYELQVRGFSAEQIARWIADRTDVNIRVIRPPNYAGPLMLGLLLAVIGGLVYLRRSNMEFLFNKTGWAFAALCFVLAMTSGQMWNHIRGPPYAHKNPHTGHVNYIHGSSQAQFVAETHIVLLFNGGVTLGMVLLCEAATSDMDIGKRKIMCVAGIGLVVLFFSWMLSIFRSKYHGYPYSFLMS
Sequence of UniProt Q9H910 (Q9H910 whole entry): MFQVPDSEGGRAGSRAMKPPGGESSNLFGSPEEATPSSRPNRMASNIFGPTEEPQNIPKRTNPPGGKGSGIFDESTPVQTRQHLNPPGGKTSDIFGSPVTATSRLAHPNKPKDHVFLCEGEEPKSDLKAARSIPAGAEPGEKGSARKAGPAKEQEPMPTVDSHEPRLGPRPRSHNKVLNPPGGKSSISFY

Target	lysine labeling ratio R10:1
RPS19 (lysine site: K97) (UniProt P39019)	1.48 (active)
FAT1 (lysine site: K3783) (UniProt Q14517)	1.6 (active)
EDIL3 (lysine site: K290) (UniProt O43854)	2.39
UniProt Q9UHN6 (lysine site: K1182)	6.32
LAMB1 (lysine site: K1495) (UniProt P07942)	4.06
F13A1 (lysine site: K258) (UniProt P00488)	1.15 (active)
LRPAP1 (lysine site: K182) (UniProt P30533)	0.73 (active)
EPHA5 (lysine site: K194) (UniProt P54756)	2.4
UniProt Q13131 (lysine site: K56)	14.5
SYNE2 (lysine site: K1618) (UniProt Q8WXH0)	1.41 (active)
BPTF (lysine site: K609) (UniProt Q12830)	8.91
UniProt Q13765 (lysine site: K82)	3.23
KRT18 (lysine site: K417) (UniProt P05783)	10.9
JPT2 (lysine site: K90) (UniProt Q9H910)	5.53
UniProt Q15149 (lysine site: K300)	2.94
DDX23 (lysine site: K196) (UniProt Q9BUQ8)	1.64 (active)
ATP1B1 (lysine site: K111) (UniProt P05026)	2.14
PSEN1 (lysine site: K109) (UniProt P49768)	2.61
SLC3A2 (lysine site: K300) (UniProt P08195)	6.33
CTTN (lysine site: K235) (UniProt Q14247)	1.56 (active)

Target	lysine labeling ratio R10:1
ITGA1 (lysine site: K292) (UniProt P56199)	2.63
KRT18 (lysine site: K167) (UniProt P05783)	10.7
NUMA1 (lysine site: K1667) (UniProt Q14980)	0.807 (active)
SPTAN1 (lysine site: K274) (UniProt Q13813)	2.28
AHNAK (lysine site: K134) (UniProt Q09666)	1.99 (active)
MAGT1 (lysine site: K66) (UniProt Q9H0U3)	4.14
L1CAM (lysine site: K381) (UniProt P32004)	14
MCAM (lysine site: K286) (UniProt P43121)	2.67
ITGB5 (lysine site: K519) (UniProt P18084)	0.882 (active)
ACSL3 (lysine site: K679) (UniProt O95573)	2.71
RAB2A (lysine site: K130) (UniProt P61019)	1.45 (active)
UniProt P06576 (lysine site: K264)	4.08
L1CAM (lysine site: K62) (UniProt P32004)	2.25
UniProt Q96TA1 (lysine site: K430)	1.69 (active)
UniProt P46781 (lysine site: K66)	2.63
L1CAM (lysine site: K378) (UniProt P32004)	14
UniProt Q9Y653 (lysine site: K107)	2.31
HNRNPU (lysine site: K614) (UniProt Q00839)	2.36
EGFR (lysine site: K489) (UniProt P00533)	1.31 (active)
UniProt P25705 (lysine site: K167)	2.05

Source: the supplement of paper PMC11001985
